# Experimental data: PubChem BioAssay (NCATS)
# Results filed as inconclusive are left out. Entries that show only a call come without a potency. Unmarked numbers belong to inactive results. The source made the active and inactive calls. Unless noted, calls come from the whole dose curve.
# How the values were obtained:
# [1] = qHTS for Inhibitors of the Functional Ribonucleoprotein Complex (vRNP) of Lassa (LASV) Arenavirus: LASV Primary Screen - GLuc reporter signal (AID 1347082; calls by dose curve; tested in HEK293 reporter line; note: nearly all actives have a fitted effect of over 60% in size); conditions: LASV minigenome vRNP, Gaussia luciferase reporter; series mostly up to 57.5 µM
# [2] = qHTS for Inhibitors of the Functional Ribonucleoprotein Complex (vRNP) of Lassa (LASV) Arenavirus: Viability assay - alamar blue signal for LASV Primary Screen (AID 1347083; calls by dose curve; tested in HEK293 reporter line; note: nearly all actives have a fitted effect of over 80% in size); conditions: cell viability, alamar blue fluorescence (LASV minigenome counter-screen); series mostly up to 57.5 µM
# [3] = qHTS for Inhibitors of the Functional Ribonucleoprotein Complex (vRNP) of Lymphocytic Choriomeningitis Arenaviruses (LCMV): Viability assay - alamar blue signal for LCMV Primary Screen (AID 1347085; calls by dose curve; tested in HEK293 reporter line; note: nearly all actives have a fitted effect of over 80% in size); conditions: alamar blue viability counter-screen, LCMV vRNP screen cells; series mostly up to 57.5 µM
# [4] = biological target: Nucleoprotein (Lymphocytic choriomeningitis virus (strain Armstrong)) (UniProt P09992); experiment: qHTS for Inhibitors of the Functional Ribonucleoprotein Complex (vRNP) of Lymphocytic Choriomeningitis Arenaviruses (LCMV): LCMV Primary Screen - GLuc reporter signal (AID 1347086); conditions: LCMV minigenome vRNP cell assay, Gaussia luciferase reporter; series mostly up to 57.5 µM; note: nearly all actives have a fitted effect of over 70% in size
# Nucleoprotein (Lymphocytic choriomeningitis virus (strain Armstrong)), sequence (P09992 whole entry, looked up): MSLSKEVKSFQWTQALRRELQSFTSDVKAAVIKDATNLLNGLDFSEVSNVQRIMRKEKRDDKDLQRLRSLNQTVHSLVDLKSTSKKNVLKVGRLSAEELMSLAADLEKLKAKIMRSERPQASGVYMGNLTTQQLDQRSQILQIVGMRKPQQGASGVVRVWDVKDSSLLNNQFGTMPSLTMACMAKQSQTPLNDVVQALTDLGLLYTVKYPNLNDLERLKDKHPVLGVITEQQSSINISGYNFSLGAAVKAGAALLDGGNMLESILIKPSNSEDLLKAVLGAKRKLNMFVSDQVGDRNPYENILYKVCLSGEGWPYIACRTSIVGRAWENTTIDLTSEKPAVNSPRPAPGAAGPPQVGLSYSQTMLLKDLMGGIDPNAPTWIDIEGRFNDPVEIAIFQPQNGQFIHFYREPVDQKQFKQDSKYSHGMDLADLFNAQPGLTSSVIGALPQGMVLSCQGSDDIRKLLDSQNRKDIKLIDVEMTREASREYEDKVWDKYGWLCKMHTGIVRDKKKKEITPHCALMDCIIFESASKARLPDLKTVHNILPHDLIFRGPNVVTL
# Potency is the fitted concentration of half-maximal effect.
Structure (SMILES),Potency [1],Potency [2],Potency [3],Potency [4],"activity change, negative = inhibition [1]","activity change, negative = reduced viability [2]","activity change, negative = lower viability [3]","activity change, negative = inhibition [4]"
COc1cc(C)cc(O)c1,inactive,inactive,inactive,inactive,,,,
CC1=C(/C=C/C(C)=C/C=C/C(C)=C/C=C/C=C(C)/C=C/C=C(\C)C=O)C(C)(C)CCC1,inactive,inactive,inactive,inactive,,,,
CC(C)C/C=C(\C=O)c1ccccc1,inactive,inactive,inactive,inactive,,,,
O=c1c(-c2ccc(O)cc2)coc2cc(OC3O[C@H](CO)[C@H](O)[C@H](O)[C@H]3O)cc(O)c12 (some centres undefined),19.3 µM (active),17.2 µM (active),21.7 µM (active),19.3 µM (active),,,,
CC(C)CC(=O)OC(C)(C)[C@@H]1Cc2c(ccc3ccc(=O)oc23)O1,inactive,inactive,inactive,inactive,,,,
CCCCCCCCC=O,inactive,inactive,inactive,inactive,,,,
CC(C)=CCC[C@](C)(O)C1CC[C@]2(C)C1[C@H](O)CC1[C@@]3(C)CC[C@H](O[C@@H]4O[C@H](CO)[C@@H](O)[C@H](O)[C@H]4O[C@@H]4O[C@H](CO)[C@@H](O)[C@H](O)[C@H]4O)C(C)(C)C3CC[C@]12C (some centres undefined),inactive,inactive,inactive,inactive,,,,
C=CC(C)=CCC=C(C)C,inactive,inactive,inactive,inactive,,,,
COC(=O)c1nccc2c1[nH]c1ccccc12,inactive,inactive,inactive,inactive,,,,
CC1=CC(=O)OC2CC3OC4C[C@@H](C)C5OC6CC7O[C@]8(C)C/C=C\C9OC%10CC%11OC(CC(C)CO)CC(O)[C@]%11(C)OC%10CC9OC8C[C@]7(C)O[C@]6(C)CCC5OC4C[C@]3(C)OC12 (some centres undefined),inactive,inactive,inactive,inactive,,,,
C/C=C(/C)C(=O)O[C@@H]1c2cc3c(c4c2[C@@]2(CO4)C(=O)C(OC)=C(OC)C=C2C[C@@H](C)[C@H]1C)OCO3,inactive,inactive,inactive,inactive,,,,
c1ccc(-c2ccc3ccccc3n2)cc1,inactive,inactive,inactive,inactive,,,,
CC1(C)C[C@H]2C3=CCC4[C@@]5(C)CC[C@H](O)[C@](C)(CO)C5CC[C@@]4(C)[C@]3(C)C[C@@H](O)[C@@]2(CO)[C@@H](O)[C@@H]1O (some centres undefined),inactive,inactive,inactive,inactive,,,,
COC(=O)C1=CO[C@@H](C)[C@@H]2CN3CCc4c([nH]c5ccccc45)[C@@H]3C[C@H]12,inactive,inactive,inactive,inactive,,,,
CCCc1ccc(OC)cc1,inactive,inactive,inactive,inactive,,,,
COc1cc(O)cc2c1[C@@H]1Oc3c(ccc(O)c3CC=C(C)C)[C@@H]1CO2,inactive,inactive,inactive,inactive,,,,
CC(=O)C1CCC2C3CCC4=CC(=O)C=CC4(C)C3CCC12C (centres undefined),inactive,inactive,inactive,inactive,,,,
C=CC(=O)Nc1cccc(Nc2nc(NC3CCC(N(C)C)CC3)nc3c2ncn3C(C)C)c1 (centres undefined),2.17 µM (active),0.968 µM (active),0.544 µM (active),0.863 µM (active),,,,
CC1=C[C@H]2[C@]3(O)C(C=C(CO)C[C@]2(O)C1=O)[C@@H]1C(C)(C)[C@]1(O)[C@H](O)[C@H]3C (some centres undefined),inactive,inactive,inactive,inactive,,,,

Structure (SMILES),Potency [1],Potency [2],Potency [3],Potency [4],"activity change, negative = inhibition [1]","activity change, negative = reduced viability [2]","activity change, negative = lower viability [3]","activity change, negative = inhibition [4]"
Cc1cc(=O)c2c(O)c3c(O)cc(O)c4c5c(O)cc(O)c6c(O)c7c(=O)cc(C)c8c1c2c(c34)c(c65)c78,inactive,inactive,inactive,inactive,,,,
CC1=CC(=O)CCC1,inactive,inactive,inactive,inactive,,,,
CCCCCCC(=O)OCC,inactive,inactive,inactive,inactive,,,,
CC(C)CC(=O)O,inactive,inactive,inactive,inactive,,,,
O=C(OCC#CCSc1nnc(-c2cccc3ccccc23)o1)c1cc2ccccc2s1,inactive,inactive,inactive,inactive,,,,
CC(C)C(=O)COc1c2occc2cc2ccc(=O)oc12,inactive,inactive,inactive,inactive,,,,
C[C@@H]1CCCCCCCCCCC1=O,inactive,inactive,inactive,inactive,,,,
COc1ccc(CC(=O)c2ccc(OC3OC(CO)C(O)C(O)C3O)cc2O)cc1 (centres undefined),inactive,inactive,inactive,inactive,,,,
C[C@@]12CCC3[C@@](CCC4[C@@]3(C)CCC[C@@]4(C)C(=O)O)(CC1=O)C2 (some centres undefined),inactive,inactive,inactive,inactive,,,,
COc1cc(CCc2ccccc2)c(C(=O)O)c(O)c1CC=C(C)C,inactive,inactive,inactive,inactive,,,,
Cc1cc(Nc2nc(N[C@@H](C)c3ccc(F)cc3)c(C#N)cc2F)n[nH]1,inactive,4.85 µM (active),10.9 µM (active),inactive,,,,
CCCC1CCC(=O)O1 (centres undefined),inactive,inactive,inactive,inactive,,,,
CC(C)COC(=O)c1ccccc1,inactive,inactive,inactive,inactive,,,,
CCCC(=O)OCc1ccccc1,inactive,inactive,inactive,inactive,,,,
O=CN1CCCCC1,inactive,inactive,inactive,inactive,,,,
COc1ccc(CNC(=S)NCc2ccc(OC)cc2)cc1,inactive,inactive,inactive,inactive,,,,
O=C(Nc1nnc(-c2ccco2)o1)c1cc(-c2ccccc2)nc2ccccc12,inactive,inactive,inactive,inactive,,,,
CN(CC=CC#CC(C)(C)C)Cc1cccc2ccccc12,inactive,inactive,inactive,inactive,,,,
CC(=O)OCC1=C(C(=O)O)N2C(=O)[C@@H](NC(=O)Cc3ccccc3)[C@H]2SC1,inactive,inactive,inactive,inactive,,,,

Structure (SMILES),Potency [1],Potency [2],Potency [3],Potency [4],"activity change, negative = inhibition [1]","activity change, negative = reduced viability [2]","activity change, negative = lower viability [3]","activity change, negative = inhibition [4]"
CCCCCCCCOS(=O)(=O)O,inactive,inactive,inactive,inactive,,,,
C=C1C2C[C@H](O)C(C)(C)[C@@]2(O)[C@H](O)C[C@]23C[C@@](C)(O)[C@H](CC[C@H]12)[C@H]3OC(C)=O (some centres undefined),inactive,inactive,inactive,inactive,,,,
CCN1CCC(n2cc(CNc3cc(Cl)c4ncc(C#N)c(Nc5ccc(F)c(Cl)c5)c4c3)nn2)CC1,inactive,inactive,inactive,inactive,,,,
C=C(CC[C@]12OC(C(=O)O)C(O)(C(=O)O)C(C(=O)O)(O1)C(OC(=O)/C=C/[C@@H](C)C[C@@H](C)CC)C2O)[C@@H](OC(C)=O)[C@H](C)Cc1ccccc1 (some centres undefined),inactive,inactive,inactive,inactive,,,,
CC/C=C\CCCCCO,inactive,inactive,inactive,inactive,,,,
CC(C)CNC(=O)/C=C/C=C/CCCCCC/C=C/c1ccc2c(c1)OCO2,inactive,inactive,inactive,inactive,,,,
O=c1ccn([C@H]2C[C@H](O)[C@@H](CO)O2)c(=O)[nH]1,inactive,inactive,inactive,inactive,,,,
CCOC(=O)[C@H](CCc1ccccc1)N[C@@H](C)C(=O)N1[C@@H](C(=O)O)C[C@H]2CCC[C@@H]21,inactive,inactive,inactive,inactive,,,,
Cc1cnnc2ccccc12,inactive,inactive,inactive,inactive,,,,
CCCCC/C=C\C/C=C\C/C=C\CCCCCCC(=O)O[C@H](COCCCCCCCCCCCCCCCC)COP(=O)([O-])OCC[N+](C)(C)C,,,,,-13.6% [at 5.82 µM],4.54% [at 5.82 µM],13.1% [at 5.82 µM],9.5% [at 5.82 µM]
C=C(CO)CC1CC(O)[C@]2(C)OC3CC4OC5C[C@]6(C)O[C@]7(C)CCC8OC9C[C@]%10(C)OC%11C(C)=CC(=O)OC%11CC%10OC9C[C@@H](C)C8OC7CC6O[C@]5(C)C/C=C\C4OC3CC2O1 (some centres undefined),inactive,inactive,inactive,inactive,,,,
CC1CCC(C(C)[C@H]2CCC3C4CC(=O)C5C[C@@H](O)CC[C@]5(C)C4CC[C@@]32C)=NC1 (some centres undefined),inactive,inactive,inactive,inactive,,,,
COc1cc(N2CCN(C)CC2)ccc1Nc1nc(N)c(C(=O)c2c(Cl)cccc2Cl)s1,inactive,inactive,inactive,inactive,,,,
O=C(CO)c1c[nH]c2ccccc12,inactive,inactive,inactive,inactive,,,,
C[C@]12CCC(=O)C=C1CC[C@@H]1[C@H]2[C@@H](O)C[C@@]2(C)[C@H]1CC[C@]2(O)C(=O)CO,inactive,inactive,inactive,inactive,,,,
CC/C=C\CCCCO,inactive,inactive,inactive,inactive,,,,
CN1CC(=O)N2C(Cc3c([nH]c4ccccc34)[C@H]2c2ccc3c(c2)OCO3)C1=O (some centres undefined),inactive,inactive,inactive,inactive,,,,
COc1ccc(-c2coc3cc(OC(C)=O)c(OC)cc3c2=O)cc1,inactive,inactive,inactive,inactive,,,,
